About 8,800 targets were measured; listed, in parts, are those with a hit and a random draw of the rest. About 0.5% of all pairs of compound and target were hits. Unmarked numbers belong to inactive results.
How the values were obtained:
Assay in all cases: log2 fold change, soluble protein after heating vs DMSO (PISA); higher = thermal stabilisation; K562 lysate, 10 uM; active = over 0.2 and 3.5 SD of the protein, either way, in both replicates (recomputed)
[1] = compound: CS(=O)(=O)N1CCN(Cc2cc3nc(-c4cccc5[nH]ncc45)nc(N4CCOCC4)c3s2)CC1 [pictilisib]
Outline: (§1)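 K562 pellets were dounce-homogenised in PBS pH 7.4 with 1 mM MgCl2, and the crude extract at 1 mg/mL protein was treated with 10 μM compound for 30 min. Aliquots were heated for 3 min across 48°C-58°C, pooled, and brought to 0.5% NP-40 at 4°C; soluble protein was the supernatant after 21,000xg for 90 min. Soluble protein was quantified by TMTpro 16plex LC-MS/MS with channel sums equalised, and reported as log2 fold change in thermal stability against DMSO controls, with values from duplicates.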

[2] = compound: C[C@H](C1=CC=C(C=C1)C(=O)NC2=C3C=CNC3=NC=C2)N
Outline: as §1

[3] = compound: Cc1cc(Nc2cc(CN3CCOCC3)c3nc(C)c(Cc4ccc(Cl)cc4F)n3n2)n[nH]1 [gandotinib]
Outline: as §1

[4] = compound: Cc1ccc(NC(=O)c2ccc(CN3CC[C@H](N(C)C)C3)c(C(F)(F)F)c2)cc1Nc1nccc(-c2cncnc2)n1 [bafetinib]
Outline: as §1

[5] = compound: Cc1cccc(CC(=O)N2CCc3c2ccc(-c2cn(C)c4ncnc(N)c24)c3F)n1
Outline: as §1

[6] = compound: CS(=O)(=O)CCNCc1ccc(-c2ccc3ncnc(Nc4ccc(OCc5cccc(F)c5)c(Cl)c4)c3c2)o1 [lapatinib]
Outline: as §1

[7] = compound: C[C@@H](Oc1cc(-c2cnn(C3CCNCC3)c2)cnc1N)c1c(Cl)ccc(F)c1Cl [crizotinib]
Outline: as §1

[8] = compound: C[C@H](Nc1ncnc2nc[nH]c12)c1cc2cccc(Cl)c2c(=O)n1-c1ccccc1 [duvelisib]
Outline: as §1

[9] = compound: Cc1ccc(-n2nc(C(C)(C)C)cc2NC(=O)Nc2ccc(OCCN3CCOCC3)c3ccccc23)cc1 [doramapimod]
Outline: as §1

[10] = compound: Cc1cc(Nc2cc(N3CCN(C)CC3)nc(Sc3ccc(NC(=O)C4CC4)cc3)n2)n[nH]1 [tozasertib]
Outline: as §1

Sequence of UniProt P11142 (P11142 whole entry, looked up): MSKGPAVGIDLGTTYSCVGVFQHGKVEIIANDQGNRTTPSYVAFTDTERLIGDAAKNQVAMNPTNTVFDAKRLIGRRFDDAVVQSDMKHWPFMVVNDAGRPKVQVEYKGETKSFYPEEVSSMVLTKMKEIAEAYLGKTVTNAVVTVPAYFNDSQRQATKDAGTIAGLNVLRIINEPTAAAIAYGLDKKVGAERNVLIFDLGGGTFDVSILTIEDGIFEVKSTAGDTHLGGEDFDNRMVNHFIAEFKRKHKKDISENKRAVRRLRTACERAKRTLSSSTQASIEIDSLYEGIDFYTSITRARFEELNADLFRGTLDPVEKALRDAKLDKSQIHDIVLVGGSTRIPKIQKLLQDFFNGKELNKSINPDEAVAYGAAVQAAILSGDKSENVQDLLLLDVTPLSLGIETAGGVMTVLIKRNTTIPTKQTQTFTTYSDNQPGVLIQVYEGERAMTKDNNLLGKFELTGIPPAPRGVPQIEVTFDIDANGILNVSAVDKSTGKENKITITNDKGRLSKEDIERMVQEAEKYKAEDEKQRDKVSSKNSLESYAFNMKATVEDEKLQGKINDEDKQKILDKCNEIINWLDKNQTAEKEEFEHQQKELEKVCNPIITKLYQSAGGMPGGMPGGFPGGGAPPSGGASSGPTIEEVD
Sequence of UniProt O43824 (O43824 whole entry, looked up): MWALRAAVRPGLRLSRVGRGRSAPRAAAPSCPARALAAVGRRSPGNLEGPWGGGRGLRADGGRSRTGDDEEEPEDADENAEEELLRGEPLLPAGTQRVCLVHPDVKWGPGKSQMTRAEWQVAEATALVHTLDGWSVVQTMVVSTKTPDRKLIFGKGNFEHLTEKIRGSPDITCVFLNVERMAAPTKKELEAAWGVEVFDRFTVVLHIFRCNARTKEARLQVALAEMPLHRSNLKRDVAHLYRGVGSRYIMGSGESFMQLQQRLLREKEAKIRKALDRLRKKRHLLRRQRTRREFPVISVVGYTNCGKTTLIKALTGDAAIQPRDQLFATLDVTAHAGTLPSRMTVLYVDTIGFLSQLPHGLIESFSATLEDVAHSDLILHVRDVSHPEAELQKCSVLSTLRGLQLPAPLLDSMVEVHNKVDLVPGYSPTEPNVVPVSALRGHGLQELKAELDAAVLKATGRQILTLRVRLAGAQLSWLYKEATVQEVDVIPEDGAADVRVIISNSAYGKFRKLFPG
Sequence of UniProt Q9P2P5 (Q9P2P5 whole entry, looked up): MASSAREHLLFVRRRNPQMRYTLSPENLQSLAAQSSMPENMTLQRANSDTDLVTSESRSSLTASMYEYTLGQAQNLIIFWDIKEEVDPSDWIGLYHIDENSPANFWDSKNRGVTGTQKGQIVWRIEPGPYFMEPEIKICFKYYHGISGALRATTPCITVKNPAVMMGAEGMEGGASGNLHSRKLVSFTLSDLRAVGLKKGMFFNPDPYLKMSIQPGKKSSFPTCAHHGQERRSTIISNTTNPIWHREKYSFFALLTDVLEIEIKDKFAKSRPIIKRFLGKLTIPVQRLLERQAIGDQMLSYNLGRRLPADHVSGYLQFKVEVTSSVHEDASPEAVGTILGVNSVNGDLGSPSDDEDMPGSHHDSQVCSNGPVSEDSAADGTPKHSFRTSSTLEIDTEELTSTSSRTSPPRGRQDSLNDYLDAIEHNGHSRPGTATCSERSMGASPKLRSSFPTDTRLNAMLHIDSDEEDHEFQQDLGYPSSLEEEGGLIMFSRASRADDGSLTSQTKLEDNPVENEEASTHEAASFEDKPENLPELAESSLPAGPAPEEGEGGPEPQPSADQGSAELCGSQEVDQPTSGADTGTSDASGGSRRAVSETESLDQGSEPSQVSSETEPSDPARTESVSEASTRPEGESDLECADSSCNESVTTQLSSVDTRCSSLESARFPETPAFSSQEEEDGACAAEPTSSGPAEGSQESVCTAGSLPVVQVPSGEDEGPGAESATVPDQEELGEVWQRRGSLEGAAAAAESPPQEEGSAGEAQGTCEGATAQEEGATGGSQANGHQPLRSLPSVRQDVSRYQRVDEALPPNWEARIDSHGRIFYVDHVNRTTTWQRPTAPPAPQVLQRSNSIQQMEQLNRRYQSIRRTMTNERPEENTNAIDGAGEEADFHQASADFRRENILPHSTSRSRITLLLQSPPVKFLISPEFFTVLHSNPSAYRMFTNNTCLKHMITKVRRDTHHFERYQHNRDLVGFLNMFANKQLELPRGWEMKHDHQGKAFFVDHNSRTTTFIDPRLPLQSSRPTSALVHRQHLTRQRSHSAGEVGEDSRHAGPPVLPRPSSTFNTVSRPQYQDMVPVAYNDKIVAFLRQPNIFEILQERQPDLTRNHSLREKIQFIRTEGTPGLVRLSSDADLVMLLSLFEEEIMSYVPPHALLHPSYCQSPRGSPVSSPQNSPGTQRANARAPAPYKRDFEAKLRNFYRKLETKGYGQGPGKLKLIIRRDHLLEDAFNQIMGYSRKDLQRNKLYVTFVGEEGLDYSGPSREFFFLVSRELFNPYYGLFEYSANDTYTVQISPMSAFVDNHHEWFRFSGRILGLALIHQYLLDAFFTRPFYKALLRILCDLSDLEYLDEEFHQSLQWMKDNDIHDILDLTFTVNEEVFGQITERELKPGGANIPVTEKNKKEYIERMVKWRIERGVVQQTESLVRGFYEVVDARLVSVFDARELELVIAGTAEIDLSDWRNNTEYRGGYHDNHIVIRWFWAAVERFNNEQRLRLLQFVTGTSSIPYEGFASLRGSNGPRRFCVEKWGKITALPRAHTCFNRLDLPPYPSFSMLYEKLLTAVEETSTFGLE
Sequence of UniProt Q9BQQ3 (Q9BQQ3 whole entry, looked up): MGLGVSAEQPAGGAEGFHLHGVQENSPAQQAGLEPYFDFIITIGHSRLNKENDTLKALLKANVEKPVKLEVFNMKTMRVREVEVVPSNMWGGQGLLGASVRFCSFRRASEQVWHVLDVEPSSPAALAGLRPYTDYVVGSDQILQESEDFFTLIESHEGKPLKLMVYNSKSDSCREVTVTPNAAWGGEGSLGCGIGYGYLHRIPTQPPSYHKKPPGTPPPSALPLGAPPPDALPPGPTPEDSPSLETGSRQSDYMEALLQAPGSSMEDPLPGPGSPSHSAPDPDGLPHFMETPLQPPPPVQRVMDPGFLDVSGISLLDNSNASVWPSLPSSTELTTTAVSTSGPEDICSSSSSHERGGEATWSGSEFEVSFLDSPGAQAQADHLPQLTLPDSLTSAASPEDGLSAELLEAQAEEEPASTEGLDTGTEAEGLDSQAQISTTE
Sequence of UniProt P17096 (P17096 whole entry, looked up): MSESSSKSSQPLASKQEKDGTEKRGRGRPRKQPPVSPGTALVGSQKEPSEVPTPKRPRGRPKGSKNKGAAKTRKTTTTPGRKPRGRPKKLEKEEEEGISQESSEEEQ
Sequence of UniProt Q9H079 (Q9H079 whole entry, looked up): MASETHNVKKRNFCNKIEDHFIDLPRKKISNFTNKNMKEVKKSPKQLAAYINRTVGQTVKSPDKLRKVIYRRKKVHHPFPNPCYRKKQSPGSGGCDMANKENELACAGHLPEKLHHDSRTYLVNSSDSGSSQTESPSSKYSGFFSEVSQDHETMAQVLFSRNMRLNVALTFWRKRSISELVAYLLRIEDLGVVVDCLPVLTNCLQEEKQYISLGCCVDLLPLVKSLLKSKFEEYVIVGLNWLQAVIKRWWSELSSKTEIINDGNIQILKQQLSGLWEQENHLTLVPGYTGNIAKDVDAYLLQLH
Sequence of UniProt Q8TDG4 (Q8TDG4 whole entry, looked up): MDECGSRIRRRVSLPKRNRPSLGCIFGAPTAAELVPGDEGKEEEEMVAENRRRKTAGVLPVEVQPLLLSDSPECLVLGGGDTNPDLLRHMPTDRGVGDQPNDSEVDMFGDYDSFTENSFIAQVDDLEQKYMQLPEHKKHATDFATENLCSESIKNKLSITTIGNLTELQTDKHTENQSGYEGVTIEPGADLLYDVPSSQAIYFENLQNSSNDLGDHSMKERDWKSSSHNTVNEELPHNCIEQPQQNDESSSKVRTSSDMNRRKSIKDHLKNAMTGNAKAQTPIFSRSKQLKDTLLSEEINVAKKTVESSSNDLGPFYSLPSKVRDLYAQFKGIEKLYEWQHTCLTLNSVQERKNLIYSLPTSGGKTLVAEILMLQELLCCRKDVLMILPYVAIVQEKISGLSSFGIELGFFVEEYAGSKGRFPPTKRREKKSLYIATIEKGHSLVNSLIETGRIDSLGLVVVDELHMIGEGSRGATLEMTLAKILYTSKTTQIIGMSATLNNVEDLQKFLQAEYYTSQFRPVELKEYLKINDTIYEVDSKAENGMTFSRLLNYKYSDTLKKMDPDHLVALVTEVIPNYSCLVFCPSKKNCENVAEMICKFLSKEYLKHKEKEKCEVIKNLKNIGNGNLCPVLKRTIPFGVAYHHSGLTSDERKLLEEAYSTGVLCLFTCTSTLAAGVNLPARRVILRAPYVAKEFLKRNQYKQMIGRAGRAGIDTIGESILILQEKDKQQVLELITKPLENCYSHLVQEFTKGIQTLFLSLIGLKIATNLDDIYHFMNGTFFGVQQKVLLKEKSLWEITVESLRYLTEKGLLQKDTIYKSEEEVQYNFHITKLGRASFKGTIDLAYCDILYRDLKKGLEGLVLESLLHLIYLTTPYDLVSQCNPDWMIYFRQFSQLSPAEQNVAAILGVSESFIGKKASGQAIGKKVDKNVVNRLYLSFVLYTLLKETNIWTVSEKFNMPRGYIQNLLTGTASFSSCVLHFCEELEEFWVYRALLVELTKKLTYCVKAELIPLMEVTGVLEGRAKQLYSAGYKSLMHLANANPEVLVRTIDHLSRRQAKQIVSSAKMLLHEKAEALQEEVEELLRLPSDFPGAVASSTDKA
Sequence of UniProt Q9H9Y4 (Q9H9Y4 whole entry, looked up): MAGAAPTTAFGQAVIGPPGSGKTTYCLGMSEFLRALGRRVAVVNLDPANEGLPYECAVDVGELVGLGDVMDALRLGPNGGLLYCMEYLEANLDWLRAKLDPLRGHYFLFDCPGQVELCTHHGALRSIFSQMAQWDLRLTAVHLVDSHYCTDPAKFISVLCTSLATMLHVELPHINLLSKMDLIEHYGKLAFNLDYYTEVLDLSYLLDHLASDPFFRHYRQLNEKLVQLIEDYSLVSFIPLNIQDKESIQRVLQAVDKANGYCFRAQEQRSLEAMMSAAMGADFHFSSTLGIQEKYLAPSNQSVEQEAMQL

Target	log2 fold change [1]	log2 fold change [2]	log2 fold change [3]	log2 fold change [4]	log2 fold change [5]	log2 fold change [6]	log2 fold change [7]	log2 fold change [8]	log2 fold change [9]	log2 fold change [10]
HNRNPUL1 (UniProt M0R247)	0.038	0.014	-0.014	0.008	0.034					
IGFBP4 (UniProt P22692)	0.015	0	0.019	-0.149	0.095	-0.007	-0.042	-0.029	0.014	
GPN2 (UniProt Q9H9Y4)		-0.035	0.068		0.106	0.041	0.007	0.126	-0.005	0.015
ITGB1BP2 (UniProt Q9UKP3)		-0.18	0.86 (active)		0.548			-0.005		-0.259
ITPR2 (UniProt Q14571)						-0.571		-0.004		
IRS2 (UniProt Q9Y4H2)	0.023	-0.578 (active)	0.296	0.031	0.307	-0.128	-0.186	0	0.019	
HNRNPD (UniProt D6RF44)							-0.086		0	
HELQ (UniProt Q8TDG4)	-0.009	-0.014	0.012	-0.109	-0.033	0.002	-0.011	0.025	0.042	-0.01
HNRNPM (UniProt M0QZM1)	0.076			-0.243			-0.07	-0.06	-0.017	0.075
KATNBL1 (UniProt Q9H079)		0.05	-0.021		0.01	-0.013	-0.066	0.164	-0.069	0.169
IPP (UniProt Q9Y573)		0.067	-0.172		0.074	0.04		-0.016		0.078
GTPBP6 (UniProt O43824)		0.149	0.156		-0.023			-0.003		0.023
KCT2 (UniProt Q8NC54)	-0.018	-0.331 (active)	0.277 (active)	-0.023	0.099	-0.005	0.048	0.018	-0.028	0.005
HNRNPM (UniProt P52272)	0.063	-0.011	0.02	-0.029	0.053	-0.001	0.025	-0.022	-0.113	-0.019
GTPBP2 (UniProt Q9BX10)	-0.056	0.021	-0.098	-0.038	0.009	0.064	-0.052	0.043	0.027	-0.048
HECW2 (UniProt Q9P2P5)							-0.075	-0.088	0.24	0.165
HYDIN (UniProt Q4G0P3)						0.037		0.179		0.041

Target	log2 fold change [1]	log2 fold change [2]	log2 fold change [3]	log2 fold change [4]	log2 fold change [5]	log2 fold change [6]	log2 fold change [7]	log2 fold change [8]	log2 fold change [9]	log2 fold change [10]
HMGA1 isoform 2 (UniProt P17096)		0.731 (active)	-0.26		-0.491	-0.005	0.125	-0.011	-0.274	
GYPA, A0A2R8Y7F9	-0.033	-0.562	0.202	-0.029	0.17					
HMGN5 (UniProt Q5JSK9)	0.017			-0.04		-0.04				0.074
GPLD1 (UniProt P80108)							-0.108	-0.049	0.081	
ITPRIP (UniProt Q8IWB1)								0.179		
GPA33 (UniProt Q99795)	0.059	-0.584 (active)	0.567 (active)	-0.051	0.554	-0.064		0.154		-0.015
H3-3A (UniProt P84243)	-0.018	0	0.016	-0.049	0.03	0.028	0.046		-0.062	-0.083
JAK3 (UniProt P52333)	0.01	0.418	-0.526	0.14	-0.612 (active)	-0.002	0.051		-0.081	
HSPA8 (UniProt P11142)	0.022	0.012	-0.014	0.059	-0.01	0.004	0.023	0.005	0.001	0.006
HNRNPL, A0A3B3ITJ4	-0.002			-0.083		-0.011				
ISL2 (UniProt Q96A47)	0	0.609 (active)	-0.104	-0.055	-0.096		0.001	0.006	-0.074	
GIT1 (UniProt Q9Y2X7)	-0.007	0.009	-0.076	-0.047	-0.007	0.029	-0.015	-0.08	-0.004	-0.002
HOMER3 (UniProt Q9NSC5)	0.42 (active)	0.048	0.061	0.234	-0.072	0.091	0.021		0.016	
ITM2B (UniProt Q9Y287)	-0.087	-0.061	-0.037	-0.032	0.138		0.005	0.033	0.007	
HTT (UniProt P42858)	-0.028	-0.012	-0.124	-0.112	0.094		-0.042	-0.016	0.006	0.002
GORASP1 (UniProt Q9BQQ3)		-0.103	0.002		-0.028	-0.031	0.015	-0.018	0.015	-0.087
HSP90AA4P (UniProt Q58FG1)	-0.129	-0.464 (active)	0.042	-0.235	0.128	-0.035	-0.032	0.011	-0.034	0.08

From the supplement of paper PMC10849652
